# Bioassay records (PubChem BioAssay)
# Shown is part of a subset that was picked to be rich in hits.
# VACV E9 pol inh: vaccinia E9 polymerase processive synthesis inhibition | in vitro processive DNA synthesis, absorbance read-out; stronger effect = lower value | normalized absorbance, % (concentration not given with the values) | 0.94% of 46,000 active; in the data active = normalized absorbance mostly below about 85%, no sharp cut-off; inactive = mostly above about 86%
# A number is an active result; 0 = inactive.
SMILES,VACV E9 pol inh
COc1c(S(=O)(=O)n2cnc(C)c2)ccc(Cl)c1Cl,0
Cc1sc(Cc2ccc(Cl)cc2)nc1O,0
CC1=CC2(CCC(C)CC2C(=O)NCc2ccc(Cl)cc2)OC1=O (configuration not stated),0
O=C(O)COc1ccc2c(=O)c(-c3cscn3)coc2c1,0
O=C(CSc1nc2ccccc2c(=O)n1CCC(=O)N1CCCCC1)c1ccccc1,0
CCC(O)C1=C(c2cccs2)Oc2ccccc2C1c1ccccc1C (configuration not stated),0
O=C(Nc1ccccc1)Nc1ccc(Br)cc1,0
Cc1[nH]c2ccccc2c1SCCNC(=O)/C=C/c1ccccc1,0
CCC1(c2cccc(OC(=O)Nc3ccc(OC(F)(F)F)cc3)c2)CCCCN(C)C1=O (configuration not stated),0
O=C(/C=C1/Sc2ccccc2N(Cc2ccc(F)cc2)C1=O)NCc1ccccc1,0
Cc1[nH]n(-c2cccc(Cl)c2)c(=O)c1N=O,67.3
Oc1ccc(N=c2cc(-c3ccccc3)oc3ccc(Cl)cc23)cc1,0
CCS(=O)(=O)N1CCN=C1SCc1cccc2ccccc12,28.8
Cn1c(CNC(=O)c2ccccc2)nc2ccccc21,0
CCOC(=O)CCc1c(CC(=O)OCC)c[nH]c1/C=N/O,31.1
Cc1nc2cccc(C(=O)O)c2o1,0
CN(C)c1ccc(/C=C2\SC(=O)NC2=O)cc1,0
CCN1CN=C(SCc2cccc(C#N)c2)NC1,0
Cn1c(=O)c2cc(C(=O)Nc3cccc(C(F)(F)F)c3)sc2c2ccccc21,0
CN(C)c1ccc(NC(=O)CC2CCCCC2)cc1,0
Brc1ccccc1C=Nc1cccc2cnccc12,0
O=C(Nc1ccc2nc(SCC(=O)N3CCOCC3)sc2c1)c1ccc(Cl)cc1Cl,0
CC(=O)Nc1cccc(-c2nc3ccccc3[nH]2)c1,0
O=C(O)CCC(=O)Nc1cccc(-c2nc3ccccc3[nH]2)c1,0
Cc1nc2sc(C(c3cccs3)N3CCC(C)CC3)c(O)n2n1 (configuration not stated),0
SMILES,VACV E9 pol inh
Cc1ccc2oc(-c3ccccc3)cc(=NCCO)c2c1,48.6
O=C(O)c1ccc(C(F)(F)F)s1,0
Cc1ccc(/C=C2\CC/C(=C\c3ccc(C)o3)C2=O)o1,0
Cc1cc(C)nc(NC(N)=NCCc2c[nH]c3ccccc23)n1,84.9
COc1ccc(C=Nc2ccccc2)cc1,0
Cc1oc(-c2ccccc2)nc1CS(=O)CC(=O)N(C)Cc1ccccc1 (configuration not stated),0
O=C1/C(=C/C=C/c2ccccc2)SC(=S)N1c1cccc(F)c1,0
Cc1ccc(S(=O)(=O)N2Cc3ccccc3CC2C(=O)NC(C)C)cc1 (configuration not stated),0
CCC(C)NC(=O)c1cccc2c1C(=O)N(CC1CCCO1)C2 (configuration not stated),0
CC(C)CNc1ncnc2sc3c(c12)CCCC3,0
COc1cccc(OCC(=O)Nc2ccc(F)cc2)c1,0
Oc1ccc(Cl)cc1,0
COC(=O)CSC1=C(C#N)C(=O)NC(c2ccccc2O)S1 (configuration not stated),0
CCOc1ccc(NC(=O)CN2C(=O)S/C(=C/c3ccc(Cl)cc3)C2=O)cc1,0
O=C(CC(c1ccco1)S(=O)(=O)c1ccccc1)c1ccc(Cl)cc1 (configuration not stated),0
CC12CC3(C)CC(C)(C1)CC(CN=Cc1ccc(O)cc1)(C2)C3,0
O=C(O)c1ccc2c(c1)N(Cc1ccc(F)cc1)C(=O)/C(=C\c1ccccc1)S2,57.2
CCOc1ccc(N2CC(c3nc4ccccc4n3CCCc3ccccc3)CC2=O)cc1 (configuration not stated),0
COc1ccc2c3c([nH]c2c1)C(C)=NCC3,0
CNC(=O)CC1Nc2ccccc2NC1=O (configuration not stated),0
CCOC(=O)c1c2ccc(O)cc2n2ccccc12,75
CC1(C(=O)Nc2nc3ccccc3s2)CCCC1,0
CN1C(=O)C(=Cc2ccc(-c3cccc(Cl)c3)o2)C(=O)N(C)C1=S,0
O=C(Cc1ccc(Cl)cc1)c1ccc(Cl)cc1,78.8
Cc1nc2ccccc2n1C(F)(F)C(O)c1ccco1 (configuration not stated),0
SMILES,VACV E9 pol inh
Cc1ccc(N=Cc2c(O)cc(C)oc2=O)cc1,0
CCc1ccc(NC(=O)C2CC(=O)n3c(nc4ccccc43)N2)cc1 (configuration not stated),0
N#Cc1ccc(CSc2ccc(Cl)cc2)cc1,0
CCN1CCCC1CNCc1c(C(=O)O)n(Cc2ccccc2C)c2ccccc12 (configuration not stated),0
COc1ccc(NC(=O)CSc2nnc3ccccn23)cc1,0
COc1ccc(-c2n[nH]c(C(F)(F)F)c2-c2cnn(-c3ccccc3)c2)c(O)c1C,0
N#Cc1ccc(CSC2=NCCN2)cc1,70.6
COC(=O)c1ccc(CSC(=N)N)cc1,80.9
C=CCc1c(C)[nH]c2c(Cl)cccc2c1=O,0
C(=NCc1ccccc1)c1cn(-c2ccccc2)nc1-c1cccnc1,0
CCOc1ccc(-n2ccnc2SCC(=O)Nc2ccc(Cl)cc2)cc1,0
O=C1/C(=C\c2ccc(Br)o2)CC/C1=C/c1ccc(Br)o1,19.3
O=C(Nc1c(-c2ccccc2)nc2ncccn12)c1ccc(Cl)cc1,0
CSC(=S)N(C)c1ccccn1,0
O=C(O)COc1ccc2c(-c3ccccc3)cc(=O)oc2c1,0
O=C(NCc1nc(-c2ccccc2)no1)C12CC3CC(CC(C3)C1)C2,0
O=c1c2c(nc(SCc3ccccc3)n1-c1ccccc1)CCS2,0
CCn1c2ccccc2n2cc(-c3ccccc3)nc12,0
C=CCn1c(-c2ccccc2)nn(CN2CC(C)OC(C)C2)c1=S (configuration not stated),0
CCc1ccc(/C=C2/C(=O)N(c3ccccc3)N=C2C)cc1,0
COc1ccc2nc(C)cc(Nc3ccccc3)c2c1,81
CC(=O)Nc1ccc(-c2cc(C(=O)O)nc3n[nH]c(-c4ccccc4)c23)cc1,0
NC(=Nc1ccccc1)NC(=O)c1nc(Cl)c(N)nc1N,50.8
O=C(CC(SCc1ccc(Cl)cc1)C(=O)O)c1ccc(Cl)cc1 (configuration not stated),0
NOCc1cccc(C(F)(F)F)c1,0
SMILES,VACV E9 pol inh
O=C1NC(=S)S/C1=C/c1ccc(-c2cccc(C(F)(F)F)c2)o1,79.5
COc1ccc2c(c1)c1c3n2CCNC3CCC1 (configuration not stated),0
Cc1[nH]n(-c2ccccc2)c(=O)c1Sc1ccc(Cl)cc1,0
BrCc1cn(-c2ccccc2)nc1-c1ccccc1,0
Cc1ccc(NC(=O)Cc2c[nH]c3ccccc23)cc1,0
O=C(Nc1ncn[nH]1)c1ccccc1O,0
CN=C1c2c(C)c3cc(OC)ccc3n2CCN1C,49.5
O=C(O)CCc1ccc(-c2ccccc2)n1NC(=O)c1ccccc1Br,0
NS(=O)(=O)c1ccc2nc(NC(=O)C3CCCCC3)sc2c1,0
COc1ccc(S(=O)(=O)N2CCN=C2SC)cc1,0
COc1ccc2cc3cc(C(=O)NCCCN4CCCCCC4)oc3nc2c1,62.9
CC(C)CCNC(=O)c1ccc2c(=O)n3c(nc2c1)CCCCC3,0
COc1cc2c(cc1OC)C(C)N(C(=O)c1nn(-c3ccccc3)nc1C)CC2 (configuration not stated),0
Cc1ccc(-c2cc(C(=O)Nc3cccc4c3CCCC4)[nH]n2)cc1C,0
COc1ccc2cc3cc(C(=O)NCCC4=CCCCC4)sc3nc2c1,0
O=C(Cc1ccccc1)N1CCN=C1SCc1ccccc1,0
O=C(c1[nH]c2ccccc2c1Sc1ccc(Cl)cc1)N1CCCC1,0
CN(C)Cc1ccc2ccc3cccc4ccc1c2c34,11.7
O=C(O)c1ccc2c(c1)NC(=O)C(CSCc1ccccc1Cl)N2 (configuration not stated),39.2
COc1ccc2c(c1)c(C(=O)CSc1ccccc1)c(C)n2C,0
